Bioassay records from PubChem.
Shiga toxin inh – A qHTS for Small Molecule Inhibitors of Shiga Toxin; Vero cells, Shiga toxin protein synthesis inhibition reporter; inhibition, % at 38.7 µM; actives 9.2% (n = 290,000); in the data active = inhibition mostly above about 28%, no sharp cut-off; inactive = mostly below about 43%; also: 0% is about no effect
Pf growth 96h – Primary qHTS for delayed death inhibitors of the malarial parasite plastid, 96 hour incubation; P. falciparum luciferase reporter growth, 96 h; actives 6.9% (n = 320,000); Potency, µM (highest dose often 28.7 µM), inactives show at the top dose activity change, negative = inhibition, actives largely listed as inhibitors; also: potency is read from the fitted curve at half-maximal effect; % is scaled to controls: 0 for no effect and ±100 for the full control effect
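Delayed-death screen, second-generation endpoint: infected erythrocytes, 2% hematocrit, 0.05% parasitemia final; 96 hours at 37 C, 5% CO2; luciferase detection reagent; luminescence decrease equals reduced growth.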
Pf growth 48h – Primary qHTS for delayed death inhibitors of the malarial parasite plastid, 48 hour incubation. P. falciparum luciferase growth in erythrocytes, 48 h. Potency, µM (doses to about 28.7 µM), for the others: at the highest dose activity change, negative = inhibition, hits mostly inhibitors. actives 5.9% (n = 310,000); also: potency is read from the fitted curve at half-maximal effect; % is scaled to controls: 0 for no effect and ±100 for the full control effect
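In quantitative HTS format, infected erythrocytes bearing luciferase-reporter parasites were treated for a single generation at 37 C. Luminescence after adding detection reagent served as the growth measure.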
Cycloheximide cs – Cycloheximide Counterscreen for Small Molecule Inhibitors of Shiga Toxin; cell reporter, cycloheximide protein synthesis inhibition counterscreen; max response, %; actives 12% (n = 300,000); in the data active = max response mostly above about 13%, no sharp cut-off; inactive = mostly below about 14%; also: read at 38.3 µM for the half of the compounds with a filed dose; 0% is about no effect
Marburg entry inh – qHTS for inhibitors of binding or entry into cells for Marburg Virus | Marburg virus pseudotyped entry inhibition, cell reporter | Potency, µM (series often up to 37.8 µM), for inactives: at the highest dose activity change, negative = inhibition, usual class: inhibitors | actives 1.8% (n = 300,000); calls by dose curve; tested in HEK293 cells; also: potency is read from the fitted curve at half-maximal effect; % is scaled to controls: 0 for no effect and ±100 for the full control effect
LASV entry inh – qHTS for Inhibitors of binding or entry into cells for Lassa Virus. Lassa virus pseudotype entry inhibition, cell reporter. Potency, µM (doses to about 37.9 µM), for the others: at the highest dose activity change, negative = inhibition, hits mostly inhibitors. actives 1.2% (n = 300,000); calls by dose curve; tested in HEK293 cells; also: potency is read from the fitted curve at half-maximal effect; % is scaled to controls: 0 for no effect and ±100 for the full control effect; nearly all actives have a fitted effect of over 50% in size
* hit, by the source's call; i = inactive; ? = inconclusive; nt = no result shown; + = active, no number; [ ] = another dose, or the depositor's remark. An excerpt weighted towards active compounds, which were near 19% of everything screened. Unless noted, calls follow the shape of the dose curve; as a rule, active = well fitted inhibition curve with a large enough effect; inconclusive = small, poorly fitted or top-dose-only effect, or another doubt; inactive = no such curve, though single readings can be large or run the other way.

SMILES	Shiga toxin inh	Pf growth 96h	Pf growth 48h	Cycloheximide cs	Marburg entry inh	LASV entry inh
O=C(C1CCN(S(=O)(=O)c2cnc[nH]2)CC1)N1CCn2c1nc1ccccc12	-7	6%	17%	-3	?	0%
COc1cc([N+](=O)[O-])ccc1NC(=O)Nc1ccc(C(=O)N2CCCC2)cc1	-3	?	?	10	-22%	-31%
CCCCCCCCn1ccc(=N)cc1	-13	?	0.37µM*	1	?	?
COc1cnn(-c2cccc(C)c2)c(=O)c1Cl	15	150%	9%	19*	nt	nt
CCOC(=O)c1oc2c(CN3CCCCC3C)c(O)ccc2c(=O)c1-c1ccc(OC)c(OC)c1 (stereo not given)	-6	?	?	-4	13%	11%
COc1ccc(OC)c(NC(=O)c2ccc(NS(=O)(=O)c3c(C)noc3C)cc2)c1	-8	?	-17%	-4	1%	-8%
COc1cccc(/C=N/NC(=O)c2cc3cc([N+](=O)[O-])ccc3s2)c1O	-11	?	4.1µM*	1	1.8µM*	?
CC(C)NC(=O)CSc1nc2ccccc2n1-c1ccccc1	-7	-57%	?	-4	?	-1%
c1ccc(-c2ccccc2-c2nc(-c3ccncc3)no2)cc1	7	14%	?	-1	?	-2%
O=C(c1cc(-c2ccc(O)cc2)on1)N1CCN(c2ccccc2)CC1	33	35%	12%	12	?	?
Cc1cccc(N2CCN(C(=S)NC3CCCCC3)CC2)c1C	-4	1%	?	-2	nt	nt
O=C(O)c1ccc(NC2=Nc3cccc4cccc2c34)cc1	69*	0%	29%	23*	nt	nt
Cc1cc(C)c(NC(=O)CS(=O)CC(=O)NC2CCCc3ccccc32)c(C)c1 (stereo not given)	5	10µM*	-6%	-1	-10%	0%
Clc1ccc(OCc2nnc(SCc3nc4ccccc4[nH]3)n2Cc2ccco2)cc1	-14	-16%[5.75 µM]	?	-7	?	?
COc1ccc(C(=O)c2sc3nc(-c4ccc(OC)cc4)ccc3c2N)cc1	40	321%	17%	22*	3%[46.1 µM]	?
CN(C)c1ccc([C@@H]2[C@@H]([N+](=O)[O-])[C@H]3C=Cc4ccccc4N3[C@H]2C(=O)c2ccc(Cl)cc2)cc1	22*	?	?	21*	-14%	-4%
Cc1nn(C)c(C(=O)Nc2ccc(Br)cc2F)c1Br	37	70%	8%	12	7%	4%
Cc1ccc(C(=O)NCCc2ccc(F)cc2)s1	58*	?	i	59*	?	?
CN(c1ccc(OC(=O)CN2C(=O)NC3(CCCC3)C2=O)cc1)S(=O)(=O)c1ccccc1	nt	24%	18%	nt	18%	-11%
COc1ccccc1CNC(=O)/C=C/c1ccc(S(=O)(=O)NCc2ccco2)cc1	+	?	?	20*	-5%	2%
O=C(O)CC12CC3CC(C1)CC(n1ncc(NCC4CCCO4)c(Cl)c1=O)(C3)C2 (stereo not given)	-11	9%	2%	0	nt	nt
O=C(CSCc1ccc(F)cc1)Nc1ccccc1	53*	44%	-8%	30*	4%	8%
O=S(=O)(NC[C@@H]1CCC[C@H](CNS(=O)(=O)c2c(F)cccc2F)C1)c1ccc2c(c1)OCCO2	nt	?	8.3µM*	nt	nt	nt
Cc1ccccc1C(=O)NNC(=O)/C=C\C(=O)O	83*	0%	33%	38*	nt	nt
O=[N+]([O-])c1cccc(C=NN2CCCCCC2)c1	nt	nt	nt	nt	3%	17%
SMILES	Shiga toxin inh	Pf growth 96h	Pf growth 48h	Cycloheximide cs	Marburg entry inh	LASV entry inh
Fc1ccc(-c2cnn3c(-c4cccs4)ccnc23)cc1	53	490%	404%	15	?	10µM*
CCOC(=O)c1nn(-c2ccc(F)cc2)c2nc(-c3ccccc3)c(C#N)c(=O)n12	-18	?	?	-1	3%	2%
COC(=O)c1cccc(C(=O)Nc2ccc(C)cc2)n1	80*	?	82%	45*	15%	3%
CCOC(=O)c1c(-c2ccc(C)cc2)csc1NC(=O)c1ccc(C(C)(C)C)cc1	nt	nt	nt	nt	nt	6%[46.1 µM]
COC(=O)COC(=O)c1ccccc1NC(=O)c1ccccc1	-7	10%	2%	-1	19%	3%
CCOc1ccc(-c2nc(SCC(=O)Nc3ccc4c(c3)OCCO4)c(-c3ccc(F)cc3)[nH]2)cc1	nt	nt	nt	nt	19%[46.1 µM]	-27%[46.1 µM]
COc1ccc(Nc2nc(C)nc3c2oc2ccccc23)cc1	1	0%	-19%	10	?	?
CCOC(=O)C1CCN(C(=O)c2ccc3c(c2)sc2nc(-c4ccc(OCC)cc4)cn23)CC1	nt	nt	nt	nt	nt	9%[46.1 µM]
Cc1cc(F)ccc1NC(=O)c1cc(S(=O)(=O)N2CCCC2)cn1C	-6	?	-15%	-3	nt	nt
O=C(c1cc(COc2cccc(C(F)(F)F)c2)on1)N1CCC(Oc2cccnc2)CC1	3	54%	-15%	14	nt	nt
O=[N+]([O-])c1ccc2c(c1)C(N1CCOCC1)/C(=C/COc1ccc(Cl)cc1Cl)O2 (stereo not given)	13	?	12µM*	1	?	?
NC(=S)Cc1nc(-c2ccc(Cl)cc2)cs1	80*	?	30%	29	nt	nt
CCOc1ccccc1CN1CCN(Cc2cc3ccccc3[nH]2)CC1CCO (stereo not given)	20	?	?	2	?	19%
O=C(N/N=C/c1cccc(O)c1)c1csc2ccccc12	87*	15%	16%	49*	?	20%
CO/N=C1\CN(c2nc3c(cc2F)c(=O)c(C(=O)O)cn3C2CC2)CC1CN (stereo not given)	nt	1.7µM*	1.9µM*	nt	nt	nt
Cc1cccc(NC(=O)c2cccs2)n1	78*	-10%	159%	38*	2%	?
COC(=O)C(CCSC)NC(=O)c1cc2c(n(-c3ccc(C)cc3)c1=O)CCCC2=O (stereo not given)	25	?	23%	19*	8%[46.1 µM]	-10%
COc1ccc(C)cc1NC(=O)N1CC(C)Sc2ccccc21 (stereo not given)	nt	nt	nt	nt	nt	12%[46.1 µM]
COCC(C)n1c(SCC(=O)N2CCc3ccccc3C2)nc2ccccc2c1=O (stereo not given)	-12	7.4µM*	?	-1	?	?
COc1cc(C2C3=C(CCCC3=O)Nc3[nH]n(-c4ccccc4)c(=O)c32)ccc1O (stereo not given)	7	?	5.2µM*	-3	-8%	2%
Cc1cc(C)nc(N/N=C/c2cccc(Cl)c2)n1	49	7%	32%	18*	?	2%
COC(=O)c1ccccc1NC(=O)c1cnc2c(-c3cccc(C)c3)c(C)nn2c1C	nt	nt	nt	nt	nt	-9%[46.1 µM]
